# Screening data (PubChem BioAssay)
# Sampled rows, rich in hits. Any-hit rate of the full collection: about 22%.
# Measles CPE – compounds protecting cells from measles virus cytopathic effect, primary screen, measles RdRp inhibitor project, single point, MLSMR library, absorbance | protection (pct of control), % at 4 µM | actives 1.5% (n = 140,000) | AID 841, 2007 | Measles virus-infected cells, CPE protection; in the data active = protection mostly above about 24%, no sharp cut-off; inactive = mostly below about 26%
# CYP2C9 inhib – blockers of cytochrome P450 2C9 activity – biochemical, luminescence, ADME assay, primary screen; actives 20% (n = 96,000); P11712; inhibition, % at 5 µM; CYP2C9 Supersomes, luciferin-H conversion;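 active = blocking of liver enzyme CYP2C9 beyond about 50% at 5 µM, limit read from the data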
# CYP2C19 act – human CYP2C19 activators, primary screen, biochemical, luminescence; Cytochrome P450 2C19 (Homo sapiens), P33261; recombinant CYP2C19, luciferin-H EGE luminescence; hits give high values; 0 = fully inhibited enzyme, 1 = untreated enzyme; activation factor at 5 µM; 96,000 tested, under 10 active; AID 1025, 2008;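 active = activation factor of at least 2 at 5 µM in the primary screen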;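 note: 0 = wells with 2.5 mM tranylcypromine and 1 = vehicle-only wells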
# Target sequence (P33261 whole entry, looked up): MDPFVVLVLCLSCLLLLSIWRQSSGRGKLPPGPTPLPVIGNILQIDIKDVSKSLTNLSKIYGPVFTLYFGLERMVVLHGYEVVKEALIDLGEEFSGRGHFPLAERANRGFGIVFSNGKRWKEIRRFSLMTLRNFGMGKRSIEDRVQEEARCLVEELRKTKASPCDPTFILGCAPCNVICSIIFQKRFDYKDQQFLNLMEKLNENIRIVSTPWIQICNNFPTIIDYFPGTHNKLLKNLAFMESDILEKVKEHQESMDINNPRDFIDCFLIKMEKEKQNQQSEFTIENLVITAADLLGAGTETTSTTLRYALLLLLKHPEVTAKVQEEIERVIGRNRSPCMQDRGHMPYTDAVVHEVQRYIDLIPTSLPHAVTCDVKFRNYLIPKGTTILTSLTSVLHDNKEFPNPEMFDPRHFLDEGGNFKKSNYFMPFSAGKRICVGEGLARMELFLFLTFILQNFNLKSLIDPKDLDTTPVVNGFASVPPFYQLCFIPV
# CYP2C19 inhib – blockers of cytochrome P450 2C19 activity – biochemical, luminescence, ADME assay, primary screen. P33261. CYP2C19 Supersomes, luciferin-H EGE luminescence, 30 min. inhibition, % at 5 µM. actives 21% (n = 96,000);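 active = CYP2C19 inhibition above a set limit at 5 µM in the primary screen, cut at about 50% in these data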;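 note: plate controls were negative control wells for no effect and 2.5 mM tranylcypromine positive control for full effect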
# CYP2C9 activ – human CYP2C9 activators, primary screen, biochemical, luminescence | recombinant CYP2C9, luciferin-H conversion; hits give high values; factor 1 = untreated enzyme, 0 = blocked | activation factor at 5 µM | actives 1.4% (n = 96,000);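 active = activation factor of 2 or more for CYP2C9 at a 5 µM dose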;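 note: 0 = sulfaphenazole-blocked wells and 1 = vehicle-only wells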
# * = called active by the depositor; x = not tested or not shown.
SMILES,Measles CPE,CYP2C9 inhib,CYP2C19 act,CYP2C19 inhib,CYP2C9 activ
CCOc1c(OC)cccc1C1CC(=O)Nc2cc(OC)c(OC)cc21 (centres undefined),12,x,x,x,x
COc1ccc(NC(=O)CSc2ncccc2C(=O)OC(C)C)cc1OC,10,77*,0.1,92*,0.2
C=C1Cn2c(nnc2-c2ccc(Cl)cc2)S1,10,-32,0.6,44,1.3
Cc1cc(Cl)ccc1OCC(=O)NCCOc1nc(N2CCOCC2)nc(N2CCOCC2)n1,9,23,0.8,19,0.8
CC(=O)NC1CC2CCCC(C1)N2CC(=O)N1CCCc2ccccc21 (centres undefined),7,x,x,x,x
Cc1cc(C)n(-c2ccc(C(=O)Nc3cc(C(F)(F)F)ccc3N3CCOCC3)cc2)n1,4,12,0.9,6,0.9
CN1c2ccccc2C(C)(C)[C@]12C=Cc1cc(O)ccc1O2,3,95*,0,97*,0.1
CCCN1C2CCCC1CC(NC(=S)Nc1cc(C)ccc1C)C2 (centres undefined),27,x,x,x,x
O=C(Nc1ccc2c(c1)OC1(CCCC1)O2)C1CC1,11,64*,0.1,88*,0.4
CC1C2C(c3ccccc3)N(C)C(=O)N(C)C2N(C)C(=O)N1C (centres undefined),12,-11,1.1,-7,1.1
COc1ccc(C(=O)NCc2ccc3c(c2)OCO3)cc1S(=O)(=O)NCc1ccc(Cl)cc1,20,x,x,x,x
O=C(C1CCCCC1)N(Cc1nc2sc3c(c2c(=O)[nH]1)CCCC3)Cc1cccs1,9,62*,0.7,30,0.4
Cc1ccc(NS(=O)(=O)c2cc(C(N)=O)ccc2C)cc1,5,67*,0.1,94*,0.3
CCOC(=O)C1=C(CSc2nc(-c3ccccc3)ccc2C#N)OC(N)=C(C#N)C1c1cccnc1 (centres undefined),11,94*,0.1,92*,0.1
CCOC(=O)c1c(-c2cccs2)csc1NC(=O)COC(=O)c1c(C)noc1C,18,87*,0.5,46,0.1
CCOc1ccc(N2C(=O)CC(N3CC(C)OC(C)C3)C2=O)cc1 (centres undefined),8,-5,1.2,-16,1
O=S(=O)(NCC(c1cccnc1)N1CCN(c2ccccc2)CC1)c1cccs1 (centres undefined),8,71*,0.1,92*,0.3
COc1ccc(-c2nnn(CC(=O)N(Cc3ccccc3Cl)C(C(=O)NCC3CCCO3)c3ccco3)n2)cc1OC (centres undefined),6,92*,0.8,19,0.1
COc1ccc(-n2c(C)cc(-c3csc(NC(=O)c4ccc(S(=O)(=O)N(C)C)cc4)n3)c2C)cc1,12,x,x,x,x
COCc1[nH]nc2c1C(c1ccsc1)C(C#N)=C(N)O2 (centres undefined),20,-8,1,4,1.1
COc1cc(/C=N/NC(=O)C(=O)NCc2cccnc2)ccc1O,4,x,x,x,x
CN(C)c1ncc(S(=O)(=O)c2ccc(Cl)cc2)c(-c2ccc(Cl)cc2Cl)n1,11,38,0.2,81*,0.6
Cc1ccc(S(=O)(=O)Nc2ccc(SC(F)F)cc2)c(C)c1,14,x,x,x,x
Cc1c(C(=O)OCCOC(C)C)[nH]c2c1C(=O)CC(C)(C)C2,18,70*,0.4,58*,0.3
Cc1ccc(NC(=S)NNC(=S)NCc2ccccc2)cc1,11,94*,0.9,12,0.1
SMILES,Measles CPE,CYP2C9 inhib,CYP2C19 act,CYP2C19 inhib,CYP2C9 activ
Cn1c(CCNC(=O)c2ccccc2F)nnc1SCc1nc2ccccc2c(=O)[nH]1,2,64*,1.1,-12,0.4
CCn1nc(CC(=O)Nc2nnc(CC(=O)N3CCCC3)s2)c2ccccc2c1=O,4,25,0.9,14,0.8
O=C(c1coc(=O)c2ccccc12)N1CCN(Cc2ccccc2)CC1,3,-30,0.4,55*,1.3
COC(=O)c1cc(Br)c(=O)n(CCc2ccc(O)cc2)c1,10,10,0.5,52*,0.9
Cc1cccc(NC(=S)NNC(=O)CC(C)O)c1C (centres undefined),30,61*,0.8,25,0.4
Cc1ccc(S(=O)(=O)Nc2cccc3ncccc23)s1,1,-154,0.6,45,2.5*
O=C(Nc1ccccc1Oc1ccccc1)C1CC1,3,48,0.3,70*,0.5
CC(C)CC(=O)N1CCN(S(C)(=O)=O)CC1,2,0,0.9,6,1
C/C(O)=C\c1nc2ccccc2oc1=O,28*,-14,1.1,-12,1.1
CCOC(=O)C1CCN(S(=O)(=O)c2cccc(-c3cn4cccc(C)c4n3)c2)CC1,7,64*,0.5,53*,0.4
C=CCn1c(=N)c(C(=O)OCC)cc2c(=O)n3cc(C)ccc3nc21,x,9,0.9,11,0.9
Cc1cc2c(c(SCC(=O)NCCc3ccccc3)n1)C(=O)OC2,5,12,0.7,30,0.9
CC(C)CC(C(=O)O)N1C(=O)C2C3CC(C2C1=O)C1C(c2ccccc2)c2sc(=O)[nH]c2SC31 (centres undefined),6,x,x,x,x
CC(C)c1nnc(NC(=O)CCC(=O)NC2CCCc3ccccc32)s1 (centres undefined),8,x,x,x,x
COc1cc2c(cc1OC)C(c1ccc(N(C)C)cc1)CC(=O)N2 (centres undefined),2,6,0.5,46,0.9
CSC1=NCCN1C(=O)c1c(F)cccc1F,6,10,0.9,11,0.9
Cc1cc2ccccc2c(=O)n1CC(=O)NCC1COc2ccccc2O1 (centres undefined),4,22,0.7,34,0.8
O=C(NN1C(=O)C2C3C=CC(C4CC34)C2C1=O)c1ccc(Cl)cc1Cl (centres undefined),2,-14,1,2,1.1
CCCOC(=O)c1c(N)sc2c1CCC2,3,50*,0.6,43,0.5
Cc1ccc(-n2nc(C)c3c2OC(N)=C(C#N)C3c2ccc(F)cc2)cc1 (centres undefined),8,6,0.9,10,0.9
O=C(/C=C/c1ccccc1Cl)NCc1ccccc1,16,-110,0.9,8,2.1*
O=C(NCCS(=O)CCNC(=O)C(F)(F)F)C(F)(F)F,8,-6,1.1,-6,1.1
CS(=O)(=O)N1CCN(C(=O)C2c3ccccc3Oc3ccccc32)CC1,67*,50*,0,97*,0.5
COc1ccc(NC(=O)C2CCCN(c3c4c(nc5ncnn35)CCC4)C2)cc1 (centres undefined),2,80*,0.7,31,0.2
COc1ccccc1N(CC(=O)NC(C)(C)C)S(=O)(=O)c1cccs1,4,x,x,x,x
Cc1ccc(C2=NN(C(=S)Nc3ccccc3)C(c3ccco3)C2)cc1 (centres undefined),1,52*,0.8,24,0.5
NC(=O)c1cc(-c2ccccc2)sc1NC(=O)CN1CCCCC1,26,x,x,x,x
